High-throughput results as filed in PubChem BioAssay.
Neddyl block – inhibitors of human cullin neddylation; TR-FRET cullin neddylation, biochemical; inhibition, % at 25 µM; 360,000 compounds, 0.58% hits; in the data active means inhibition above about 36%
GC-A act – GC-A (human) enzyme activation | P16066 | HEK293 GC-A cells, cGMP TR-FRET, EC30 ANP; 0% at EC30 ANP, 100% saturating ANP | activation, % at 10 µM | 370,000 compounds, 0.14% hits | AID 1671463; in the data active means activation above about 40%
TLR4 MyD88 comp – inhibitors of human TLR4-MyD88 binding; O00206+Q99836; HeLa CL3-4 TLR4/MyD88 BLA complementation, FRET ratio; 200,000 compounds, 0.18% hits; inhibition, % at 8.4 µM; in the data active means inhibition above about 25%;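 further: 0% = vehicle and 100% = reference inhibitor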
NOD2 RIPK2 PPI – inhibitors of human NOD2-RIPK2 interaction; 360,000 compounds, 0.38% hits; inhibition, % at 4.98 µM; O43353; AID 624267; CHO BLA complementation NOD2-RIPK2, CCF4 ratio; in the data active means inhibition above about 21%;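 further: 0% = vehicle only and 100% = reference blocker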
TLR9-MyD88 inh – TLR9-MyD88 interaction inhibition. CHO BLA complementation TLR9-MyD88, CCF4 FRET ratio. inhibition, % at 4.98 µM. 340,000 compounds, 0.21% hits. AID 504734;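 active means inhibition above the mean over all tested compounds plus 3 SD, cut at about 21% in these data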;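 further: 0% = DMSO only wells and 100% = clavulanate BLA inhibitor control wells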
NPR2 activator – GC-B (human) receptor activation; HEK293-GC-B cells, CNP EC30, cGMP TR-FRET; 0% at EC30 CNP, 100% saturating CNP; 370,000 compounds, 0.11% hits; activation, % at 10 µM;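 active means activation at 10 µM reaching about 35% in either raw or pattern-adjusted values, limit read from the data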
Neddyl conf – cullin neddylation inhibition, confirmation. shares compounds with Neddyl block. TR-FRET cullin neddylation biochemical assay. calls only at 25 µM. 1,800 compounds, 13% hits; in the data active means inhibition above about 40%;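 further: neddylation substrate is the cullin 1 ring ligase complex with SKP2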
An asterisk follows results filed as active; i = inactive; . = no result shown; + = active, no number. Hits are enriched below; roughly 1.2% of the tested compounds scored in any of these assays.

SMILES | Neddyl block | GC-A act | TLR4 MyD88 comp | NOD2 RIPK2 PPI | TLR9-MyD88 inh | NPR2 activator | Neddyl conf
Cc1ccc(C)c(S(=O)(=O)C(C#N)c2nc3ccccc3nc2N2CC(C)OC(C)C2)c1 (configuration not stated) | 42.6* | -1.3 | 0.8 | -0.8 | 1.4 | -1.3 | i
Cc1ccc2oc(-c3ccco3)cc(=O)c2c1 | 45.5* | -4.3 | -11.9 | -3.0 | -0.1 | -4.4 | +
COc1cccc(/C=C/C(=O)OCC(=O)N2c3ccccc3CC2C)c1OC (configuration not stated) | 46.4* | 1.9 | . | -1.4 | -0.6 | -3.6 | .
O=C(Nc1nc2c(F)cccc2s1)C1CC1 | 5.2 | 28.9 | . | 1.4 | -1.3 | 2.3 | .
COc1ccc(-c2cc(C(F)(F)F)nc(-n3ccnc3)n2)cc1 | 45.1* | -1.9 | 13.9 | -10.3 | 3.3 | 1.5 | i
CCCc1ccc(C(O)c2ncc(-c3ccccc3C)[nH]2)cc1 (configuration not stated) | 2.8 | 2.2 | . | 1.7 | . | -1.1 | .
COC(=O)[C@@]12CCCCC3=C1N(CCC3)C(=O)[C@H]2CC(=O)NCc1ccccc1 | . | 1.6 | . | . | . | 1.7 | .
O=C(N1CCOCC1)N1CCN(S(=O)(=O)c2ccc(Cl)cc2)CC1 | 10.1 | -2.9 | . | 8.5 | -1.7 | 3.4 | .
Cc1nnc(N2CCC(C(=O)NC3CCC(C)CC3)CC2)c2nn(-c3ccc(Cl)cc3)c(C)c12 (configuration not stated) | 45.8* | . | . | -7.9 | -6.1 | . | i
O=c1cnn(Cc2ccc(F)cc2)c2ccccc12 | -44.3 | -4.7 | . | 0.8 | 10.1 | 1.3 | .
Fc1ccc2nc(-c3ccc(CN4CCC5(CC4)CNc4ccccc45)cc3)c(-c3ccccc3)nc2c1 | . | -0.9 | . | . | . | 3.1 | .
COc1ccc(CSc2nnc(SCC(=O)Nc3ccc4c(c3)OCO4)s2)cc1 | . | 1.4 | . | . | . | -5.5 | .
O=C(Cn1nc(-c2ccco2)ccc1=O)Nc1cc(Cl)ccc1Cl | 47.2* | 2.2 | . | -7.8 | 9.6 | -3.8 | i
COc1cccc2[nH]c3c(N4CCCCC4)ncnc3c12 | 44.7* | 9.1 | -1.0 | 10.5 | 4.0 | -6.2 | .
O=C1CCC(C(=O)N2CCCC(C(=O)c3ccc4c5c(cccc35)CC4)C2)=NN1 (configuration not stated) | 43.0* | 1.5 | 16.3 | -0.2 | -2.9 | 6.8 | +
CCCC(C)NC(=O)c1ccc2[nH]c3c(c2c1)CC(C)CC3 (configuration not stated) | 23.8 | 4.9 | 0.2 | -11.3 | -0.1 | 3.3 | .
O=S1(=O)CC(N2CCC(c3ccccc3)CC2)CN1Cc1cn(Cc2ccc(C(F)(F)F)cc2)nn1 (configuration not stated) | . | -6.4 | . | . | . | -6.4 | .
CCOc1ccc(-n2c(SCC(=O)Nc3ccc(S(=O)(=O)Nc4nccs4)cc3)nnc2-c2ccccc2)cc1 | . | -0.6 | . | . | . | -0.7 | .
O=C(NCCCn1ccnc1)c1ccccc1NS(=O)(=O)c1ccc(F)c(F)c1 | -8.1 | 0.1 | 8.7 | 3.4 | -2.8 | 2.0 | .
COc1ccccc1Cc1c(-c2ccc(F)cc2)nc2ccc(Cl)cn12 | 9.0 | 1.8 | . | -0.3 | . | -3.6 | .
COC(=O)[C@H](CC(C)C)N(CCc1cn(Cc2ccc(C)cc2)nn1)S(=O)(=O)c1ccccc1Br | . | 2.6 | . | . | . | 3.1 | .
C[C@H]1COc2cc(N3CCCC3)ccc2S(=O)(=O)N1C | . | 5.1 | . | . | . | -3.4 | .
CCOC(=O)c1ccc(NC(=S)N2CCN(c3ccc(N4CCOCC4)nn3)CC2)cc1 | . | 0.2 | 2.0 | -6.7 | -3.5 | 6.6 | .
Cc1cc(C)n(-c2ccc3nnc(C)n3n2)n1 | 36.2* | 1.9 | . | -0.2 | -3.2 | 0.2 | i
CC(=O)c1ccc(C(=O)Nc2ccc3c(c2)C(=O)NC3=O)cc1 | 44.8* | -5.9 | . | 0.6 | -7.5 | -12.1 | i
SMILES | Neddyl block | GC-A act | TLR4 MyD88 comp | NOD2 RIPK2 PPI | TLR9-MyD88 inh | NPR2 activator | Neddyl conf
O=C(O)c1ccc2c(=O)n3c(nc2c1)/C(=C/c1ccc(C(F)(F)F)cc1)CC3 | 48.7* | -0.5 | . | -0.7 | 3.5 | -3.2 | +
COCc1c(C(=O)N/N=C(/C)c2cccs2)nnn1-c1nonc1N | 43.8* | 0.7 | . | -10.9 | -4.3 | -1.3 | i
CCOC(=O)c1[nH]c2ccc(C(=O)OC)cc2c1C(=O)OCC | 39.4* | 2.5 | . | -3.9 | -1.6 | 5.6 | i
COc1ccc(-c2[nH]ncc2/C=C(/C#N)C(=O)NC2CCCCCC2)cc1 | 40.8* | -1.9 | -2.6 | -3.2 | 1.8 | 0.6 | i
CCCN(CC(=O)Nc1ccccc1C)C(=O)c1ccc(-c2ccc(C(C)=O)cc2)o1 | 60.7* | . | . | 6.3 | 2.0 | . | .
COc1ccc(NC(=O)CN(C)C(=O)/C=C/c2cn(-c3ccccc3)nc2-c2ccc(C)cc2)cc1 | -15.4 | -2.5 | . | 9.5 | -0.3 | -7.2 | .
O=C(CNS(=O)(=O)c1cc2ccccc2s1)N1CCN(c2ccccn2)CC1 | . | -22.9 | . | . | . | -13.9 | .
Cc1ccc(-n2c(SCC(=O)OC(C)C)nnc2-c2ccncc2)cc1 | 40.7* | 2.7 | -12.6 | -15.1 | 3.9 | 0.1 | i
COc1cc2c(C#CCO)c(-c3ccc(C#N)cc3)oc(=O)c2cc1OC | 74.7* | 6.1 | . | 3.2 | 3.3 | -8.7 | +
NC(=O)CCC(=O)N1CCCC(C(=O)c2ccc3c4c(cccc24)CC3)C1 (configuration not stated) | 44.3* | 1.1 | -1.6 | -16.8 | -2.6 | 0.3 | i
O=c1[nH]c2ccccc2c2nc3ccccn3c12 | 28.4 | 6.4 | -1.8 | 1.0 | -7.0 | -1.0 | .
O=C(Cc1ccc(Cl)cc1)Nc1ccc2c(c1)C(=O)NC2=O | 51.3* | 4.0 | -6.0 | -10.1 | 3.1 | 1.4 | .
CCCC(=O)Nc1nc2c(C)c(Cl)ccc2s1 | -7.1 | 42.5* | . | -3.9 | 5.8 | -3.4 | .
Cc1ccc(Nc2nnc(SCC(=O)NC3CC3)s2)cc1 | -7.0 | -3.9 | . | -8.8 | 1.5 | -0.8 | .
C=CCCCCCCCCc1nc(SCC(C)=O)n[nH]1 | 0.3 | 4.9 | . | -16.6 | 6.8 | 2.4 | .
CC(=O)Oc1ccc(-c2ccc(C(=O)OCC(=O)N(C)CC(=O)Nc3ccccc3Cl)cc2)cc1 | 55.6* | 5.0 | . | 4.5 | -7.4 | 0.3 | i
Cc1nn(-c2cc(N3CCCC3)ccc2[N+](=O)[O-])c(=O)c2ccccc12 | -30.0 | 1.3 | 2.0 | -0.7 | -4.4 | 0.8 | .
O=C(c1cccc(Br)c1)N1CCCc2ccccc21 | 6.9 | 0.5 | . | -8.6 | -5.1 | 3.0 | .
COc1ccc(Cn2ccc3ccc(-c4ccc5ccn(Cc6ccccc6F)c5c4)cc32)cc1 | . | 2.8 | . | . | . | -4.3 | .
N#CCC[C@H]1CC[C@]2(CCCN(c3ccccc3)C2)O1 | . | 4.6 | . | . | . | 5.9 | .
COC(=O)c1sccc1NC(=O)/C=C/c1ccc(Cl)cc1Cl | 41.4* | -2.5 | -13.1 | -14.7 | 2.5 | -3.2 | i
